According to PubChem BioAssay AID1347146 (National Center for Advancing Translational Sciences (NCATS), 2019):
Where “and” joins values, the source holds several entries; their conditions need not be identical. Equal entries are not always repeated. Records with an inconclusive call do not appear. Entries that show only a call come without a potency. Calls of active or inactive are those of the source. Calls come from the whole dose curve; as a rule, active = well fitted inhibition curve with a large enough effect; inconclusive = small, poorly fitted or top-dose-only effect; inactive = no such curve, though single readings can be large or run the other way.

Target: Nicotinamide N-methyltransferase (Homo sapiens) (UniProt P40261)
Assay: qHTS Assay for Inhibitors of N-terminal methyltransferase 1 (NTMT1): NNMT MTaseGlo counterscreen assay
Conditions: NNMT enzyme, MTase-Glo luminescence counterscreen; series mostly up to 57.1 µM
Procedure, shortened: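 Luminescent MTase-Glo read-out of SAH from nicotinamide methylation: 1 µM nicotinamide, 100 µM SAM, 125 nM NNMT, 30 min RT after ~15 min compound preincubation. Values normalized to no-enzyme/DMSO controls, Hill-fitted.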
Potency is the fitted concentration of half-maximal effect.

Nicotinamide N-methyltransferase (Homo sapiens), sequence (P40261 whole entry, looked up): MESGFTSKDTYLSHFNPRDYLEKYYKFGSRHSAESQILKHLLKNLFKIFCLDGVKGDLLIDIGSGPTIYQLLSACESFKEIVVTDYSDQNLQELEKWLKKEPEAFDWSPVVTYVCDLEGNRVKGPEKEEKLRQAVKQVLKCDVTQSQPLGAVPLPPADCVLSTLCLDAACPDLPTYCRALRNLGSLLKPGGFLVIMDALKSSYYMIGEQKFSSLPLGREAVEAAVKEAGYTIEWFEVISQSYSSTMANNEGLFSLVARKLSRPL

Which Potency does the source give for `CN(C)CCCN1c2ccccc2Sc2ccc(C(F)(F)F)cc21` here?
Its Potency is “inactive”.

How did the Potency turn out when `N#CC(C#N)=C(N)/C(C#N)=C/c1ccc(O)cc1` was run?
The Potency was “inactive”.

Which Potency does the source give for `CN(C)CCCN1c2ccccc2Sc2ccc(Cl)cc21` here?
The Potency was “inactive”.

For `CN1Cc2sccc2C(c2ccc(O)c(O)c2)C1` (configuration not stated), which Potency is on record?
Its Potency is “inactive”.

With `O=c1[nH]c(=S)[nH]c(-c2ccccc2)c1Cc1c(O)ccc2ccccc12` as the compound, how does the Potency read?
The Potency was “inactive”.

For `C[C@](Cc1ccc(O)c(O)c1)(NN)C(=O)O`, which Potency is on record?
The Potency was “inactive”.

Which Potency does the source give for `NS(=O)(=O)c1cccc2c1c([N+](=O)[O-])cc1nc(O)c(O)nc12` here?
Its Potency is “inactive”.

With `Nc1ncnc2c1ncn2[C@@H]1O[C@H](C(=O)N2CCN(CC(=O)Nc3cccc4c3CNC4=O)CC2)[C@@H](O)[C@H]1O` as the compound, how does the Potency read?
The Potency was “inactive”.

With `Nc1ncnc2c1ncn2[C@@H]1O[C@H](COP(=O)(O)OP(=O)(O)OC[C@H]2OC(O)[C@H](O)[C@@H]2O)[C@@H](O)[C@H]1O` (some centres not stated) as the compound, how does the Potency read?
Its Potency is “inactive”.

`C[C@H](Cc1ccc(O)c(O)c1)[C@@H](C)Cc1ccc(O)c(O)c1` was tested. Which Potency did it give?
The Potency was 22.4 µM (active) and 25.1 µM (active).

How did the Potency turn out when `COc1cc(CNC(=O)CCCCCCC(C)C)ccc1O` was run?
Its Potency is “inactive”.

`COc1cc2nc(N3CCCN(C)CC3)nc(N3CCN(C)CC3)c2cc1OC` was tested. Which Potency did it give?
Its Potency is “inactive”.

`O=C(N[C@@H](Cc1ccccc1)C(=O)CCl)OCc1ccccc1` was tested. Which Potency did it give?
The Potency was “inactive”.

How did the Potency turn out when `Nc1nc(Nc2ccccc2)nc2c1ncn2[C@@H]1O[C@H](CO)[C@@H](O)[C@H]1O` was run?
The Potency was “inactive”.

`Nc1ncnc2c1ncn2[C@@H]1O[C@H](CO)[C@@H](O)[C@H]1O` was tested. Which Potency did it give?
The Potency was “inactive”.

`CC(C)NC[C@@H](O)c1ccc(O)c(O)c1` was tested. Which Potency did it give?
The Potency was “inactive”.

For `O=C(O)Cc1ccc(O)c(O)c1`, which Potency is on record?
Its Potency is “inactive”.
